Reference: the supplement of paper PMC11383364
Where “and” joins values, the source holds several entries; their conditions need not be identical. Identical values can stand only once.

Each compound was assayed on SUM149 (assay: percent difference in area under dose-response curve of relative cell number, RPMI vs HPLM; higher = drug relatively more effective in HPLM than RPMI (negative = less effective in HPLM)). Conditions: treatment time: 72 h; dose range: 10-point, 1 nM to 20 µM; media compared: RPMI vs HPLM.
In the case of `CCC(C)n1ncn(-c2ccc(N3CCN(c4ccc(OCC5COC(Cn6cncn6)(c6ccc(Cl)cc6Cl)O5)cc4)CC3)cc2)c1=O` (stereo not drawn) [Itraconazole], the “percent difference in area under dose-response curve” value (from here on “percent difference in area”) is reported as -12%.
With `CN1CCN(c2ccc3nc(-c4c(N)c5c(F)cccc5[nH]c4=O)[nH]c3c2)CC1` [Dovitinib] the “percent difference in area” value was -0.391%.
`CN(C)CC[C@H](CSc1ccccc1)Nc1ccc(S(=O)(=O)NC(=O)c2ccc(N3CCN(Cc4ccccc4-c4ccc(Cl)cc4)CC3)cc2)cc1[N+](=O)[O-]` was tested, and the “percent difference in area” value was -4.67% and 1.88%.
In the case of `Cc1cc2c(C(=O)NC[C@H](C)c3ccccc3)c(O)c(O)cc2c(O)c1-c1c(C)cc2c(C(=O)NC[C@H](C)c3ccccc3)c(O)c(O)cc2c1O` [Sabutoclax], the “percent difference in area” value is reported as -9.94%.
`Cc1c(C(=O)Nc2ccc(N3C[C@@H](C)O[C@@H](C)C3)nc2)cccc1-c1ccc(OC(F)(F)F)cc1` was tested, and the “percent difference in area” value was -7%.
`CCOc1cc(N2CCC(O)CC2)ccc1Nc1ncc2c(n1)N(C)c1ccccc1C(=O)N2C` was tested, and the “percent difference in area” value was -8.79%.
With `CC[C@@]1(O)C(=O)OCc2c1cc1n(c2=O)Cc2cc3c(CN(C)C)c(O)ccc3nc2-1` [Topotecan_HCl] the “percent difference in area” value was -48.7%.
`CNC(=O)c1cc(COc2nnc(Nc3ccc(Cl)cc3)c3ccoc23)ccn1` [Telatinib] was tested, and the “percent difference in area” value was 2.16%.
